Reference: PubChem BioAssay (Tox21)
Results filed as inconclusive are left out. Active and inactive are the calls of the source. Unless noted, calls follow the shape of the full dose curve.

Tests used:
[1] = Nuclear factor erythroid 2-related factor 2/antioxidant responsive element (Nrf2/ARE) small molecule agonists: qHTS cell viability counter screen in human keratinocytes (AID 1919968; active = well fitted curve in the direction sought with a large enough effect in the repeat runs; an effect the other way counts as inactive or inconclusive; also: nearly all actives have a fitted effect of over 55% in size; also: potency is read from the fitted curve at half-maximal effect)
Outline: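 In human HaCaT keratinocytes stably expressing an ARE-driven luciferase, compound exposure lasted 23 h at 37 C under 5% CO2. Viable cells are quantified with a protease-based fluorogenic reagent (CellTiter-Fluor) read 1 h after addition.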

[2] = Nuclear factor erythroid 2-related factor 2/antioxidant responsive element (Nrf2/ARE) small molecule agonists: luciferase reporter gene qHTS assay in human keratinocytes (AID 1919969); also: nearly all actives have a fitted effect of over 35% in size; also: potency is read from the fitted curve at half-maximal effect
[3] = molecular target: Gonadotropin-releasing hormone receptor (Homo sapiens) (UniProt P30968); assay: Human gonadotropin-releasing hormone receptor (GnRHR) small molecule agonists, calcium flux assay in GnRHR-HEK293 cells (AID 1920063); also: nearly all actives have a fitted effect of over 35% in size; also: potency is read from the fitted curve at half-maximal effect
Outline: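 Intracellular calcium rise is the read-out: engineered human GnRHR HEK293 cells, dye-loaded, are exposed to DMSO-dissolved compounds and fluorescence at Ex/Em 480/540 is tracked for 3 min.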

[4] = molecular target: KiSS-1 receptor (Homo sapiens) (UniProt Q969F8); assay: Human kisspeptin (KISS1R) small molecule agonists, calcium flux assay in KISS1R-HEK293 cells (AID 1920064; active = well fitted curve in the direction sought with a large enough effect in the repeat runs; an effect the other way counts as inactive or inconclusive)
Outline: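 Concentration-response testing used 15 concentrations in triplicate on human KISS1R-expressing HEK293 cells. Calcium-dependent fluorescence (Ex/Em 480/540) was followed kinetically for 3 min after compound transfer.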

[5] = G protein-coupled receptor (GPCR) small molecule agonists, calcium flux assay: HEK293 wild type cell line counter screen (AID 1920065)
Outline: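 Fluorescence intensity signals activation. After overnight (18 h) culture and a 1 h calcium dye load at 37 C, compounds are added by pin tool and the plate read at 480/540 nm for 3 min in 1 s steps.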

[6] = p53 small molecule agonists, cell-based qHTS assay with human liver microsomes (AID 1963577)
Outline: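 p53RE-bla reporter cells were pre-incubated 5 h at 37 C, then treated with compounds plus human liver microsomes (0.5 mg/mL final) and NADPH (0.5 mg/mL final) for 16 h at 37 C. Beta-lactamase activity was read by LiveBLAzer fluorescence after 2 h at room temperature.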

[7] = p53 small molecule agonists, cell-based qHTS assay with rat liver microsomes (AID 1963578)
Outline: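 p53RE-bla cells were exposed to compounds together with rat liver microsomes (0.5 mg/mL final) and NADPH (0.5 mg/mL final) for 16 h at 37 C, then read by LiveBLAzer beta-lactamase fluorescence after 2 h at room temperature.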

[8] = p53 small molecule agonists, cell-based qHTS assay with human liver microsomes: qHTS cell viability counter screen (AID 1963579); also: nearly all actives have a fitted effect of over 45% in size; also: potency is read from the fitted curve at half-maximal effect
Outline: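 p53RE-bla cells (4,000/well) were pre-incubated 5 h at 37 C, then given compounds in DMSO plus human liver microsomes (0.5 mg/mL final) and NADPH (0.5 mg/mL final) for 16 h at 37 C. Viability was read by CellTiter-Glo luminescence.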

[9] = p53 small molecule agonists, cell-based qHTS assay with rat liver microsomes: qHTS cell viability counter screen (AID 1963580); also: nearly all actives have a fitted effect of over 45% in size; also: potency is read from the fitted curve at half-maximal effect
Outline: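 Cytotoxicity counter screen: intracellular ATP read by CellTiter-Glo luminescence in the p53 reporter wells. HCT-116 p53RE-bla cells were treated for 16 h at 37 C alongside rat liver microsomes and NADPH, each 0.5 mg/mL final.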

[10] = p53 small molecule agonists, cell-based qHTS assay (AID 1963582; active = well fitted activation curve with a large enough effect in the signal ratio in the repeat runs, not every such curve was filed as active; the % refers to the signal ratio)
Outline: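 After plating, p53RE-bla cells sat 5 h in the incubator; compounds or DMSO vehicle were pinned in; a 16 h incubation at 37 C followed; FRET substrate was added and, 2 h later at RT, fluorescence was measured.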

[11] = molecular target: 5-hydroxytryptamine receptor 2A (Homo sapiens) (UniProt P28223); assay: 5-hydroxytryptamine receptor 2A (HTR2A) small molecule antagonists, cell-based qHTS assay (AID 1963586); also: nearly all actives have a fitted effect of over 45% in size
Outline: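 CHO cells stably expressing human HTR2A were plated for 18 h at 37 C, then loaded with calcium dye for 1 h. Compounds were preincubated 5 min at room temperature before DOI (4 nM solution) was added. Kinetic fluorescence was read for 3 min.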

[12] = molecular target: 5-hydroxytryptamine receptor 2A (Homo sapiens) (UniProt P28223); assay: 5-hydroxytryptamine receptor 2A (HTR2A) small molecule agonists, cell-based qHTS assay (AID 1963587); also: nearly all actives have a fitted effect of over 30% in size
Outline: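 Kinetic calcium-flux fluorescence (2 min, 1 sec intervals) after compound addition in agonist mode. HTR2A-CHO cells were cultured 18 h, then dye-loaded 1 h at 37 C.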

[13] = molecular target: Muscarinic acetylcholine receptor M1 (Homo sapiens) (UniProt P11229); assay: Cholinergic receptor muscarinic 1 (CHRM1) small molecule antagonists, cell-based qHTS assay (AID 1963588); also: nearly all actives have a fitted effect of over 40% in size
Outline: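 Compounds were tested at 15 concentrations in three independent runs. Dye-loaded CHRM1-CHO cells were exposed 5 min at room temperature before stimulation by acetylcholine added at 50nM. Intracellular calcium was read kinetically on FDSS for 3 min.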

[14] = cAMP Responsive Elements (CRE) small molecule agonists, cell-based qHTS assay (AID 1963590)
Outline: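 Compound exposure lasted 3 h at 37 C/5% CO2 in CRE-bla HEK 293T cells grown in assay medium with 10% dialyzed FBS and 25 mM HEPES. Reporter signal came from LiveBLAzer B/G FRET substrate, 2 h, room temperature.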

[15] = cAMP Responsive Elements (CRE) small molecule antagonists, cell-based qHTS assay (AID 1963591; active = well fitted inhibition curve with a large enough effect in the signal ratio in the repeat runs, not every such curve was filed as active; the % refers to the signal ratio)
Outline: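 Stimulation used NKH477 at a final 0.25 uM for 3 h in compound-treated CRE-bla HEK293T cells, seeded 18 h beforehand. Reporter activity was measured with LiveBLAzer B/G FRET substrate after 2 h at room temperature.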

[16] = molecular target: Beta-2 adrenergic receptor (Homo sapiens) (UniProt P07550); assay: Adrenergic beta2 receptor (ADRB2) small molecule antagonists, cell-based qHTS assay (AID 1963592); also: series mostly up to about 92 µM; nearly all actives have a fitted effect of over 50% in size
Outline: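 Assay format: CHO-ADRB2 cells, 18-20hr seeding at 37C/5% CO2, then compound plus 1nM isoproterenol agonist mix for 0.5hr RT. Homogeneous time-resolved fluorescence cAMP detection after 1hr, expressed as 665/615 nm ratio.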

[17] = molecular target: Beta-2 adrenergic receptor (Homo sapiens) (UniProt P07550); assay: Adrenergic beta2 receptor (ADRB2) small molecule agonists, cell-based qHTS assay (AID 1963593); also: potency is read from the fitted curve at half-maximal effect;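 as to activation: CHO cells stably overexpressing human ADRB2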
Outline: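 CHO cells stably over-expressing ADRB2 were plated overnight at 37C, then dosed with compounds plus a stimulation mix containing 100uM IBMX and 25uM Ro-20-1724 for 0.5hr at room temperature. cAMP was measured by HTRF competition, 1hr.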

[18] = molecular target: D(2) dopamine receptor (Homo sapiens) (UniProt P14416); assay: Dopamine D2 receptor (DRD2) small molecule antagonists, cell-based qHTS assay (AID 1963595; active = well fitted inhibition curve with a large enough effect in the signal ratio in the repeat runs, with a control signal flat; the % refers to the signal ratio; also: potency is read from the fitted curve at half-maximal effect)
Outline: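 DRD2-HEK293; 0.1 mM Ro20-1724; cpd 10 min RT; NKH477 200 nM + quinpirole 12 nM, 30 min RT; HTRF cAMP (cAMP-d2/anti-cAMP cryptate), 665/620 nm ratio after 1 h.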

[19] = molecular target: Muscarinic acetylcholine receptor M1 (Homo sapiens) (UniProt P11229); assay: Cholinergic receptor muscarinic 1 (CHRM1) small molecule agonists, cell-based qHTS assay (AID 1963589); also: nearly all actives have a fitted effect of over 35% in size
Outline: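 Fluorescent calcium dye reports M1 activation in stably transfected CHO cells. Compounds, 15 concentrations, added after 1 h dye loading at 37 C; kinetic reading at 1 sec intervals.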

[20] = molecular target: D(2) dopamine receptor (Homo sapiens) (UniProt P14416); assay: Dopamine D2 receptor (DRD2) small molecule agonists, cell-based qHTS assay (AID 1963594); also: nearly all actives have a fitted effect of over 35% in size
Outline: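 cAMP accumulation in DRD2-HEK293 cells measured by HTRF after 1 h detection; compounds added 10 min before NKH477 (200nM […]) forskolin-analogue stimulation, 30 min at room temperature, with Ro20-1724 present at 0.1 mM final.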

Measured: Potency

Sequence of Gonadotropin-releasing hormone receptor (Homo sapiens) (P30968 whole entry, looked up): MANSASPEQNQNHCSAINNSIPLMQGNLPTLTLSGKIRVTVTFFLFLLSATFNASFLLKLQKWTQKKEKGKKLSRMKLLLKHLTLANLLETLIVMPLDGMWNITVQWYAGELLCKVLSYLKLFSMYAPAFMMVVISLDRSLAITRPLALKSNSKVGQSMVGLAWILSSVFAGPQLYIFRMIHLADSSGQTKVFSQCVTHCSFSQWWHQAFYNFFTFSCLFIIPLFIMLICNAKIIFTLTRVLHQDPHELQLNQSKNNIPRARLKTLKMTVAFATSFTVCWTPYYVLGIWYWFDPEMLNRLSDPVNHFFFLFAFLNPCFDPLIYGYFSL
Sequence of Muscarinic acetylcholine receptor M1 (Homo sapiens) (P11229 whole entry, looked up): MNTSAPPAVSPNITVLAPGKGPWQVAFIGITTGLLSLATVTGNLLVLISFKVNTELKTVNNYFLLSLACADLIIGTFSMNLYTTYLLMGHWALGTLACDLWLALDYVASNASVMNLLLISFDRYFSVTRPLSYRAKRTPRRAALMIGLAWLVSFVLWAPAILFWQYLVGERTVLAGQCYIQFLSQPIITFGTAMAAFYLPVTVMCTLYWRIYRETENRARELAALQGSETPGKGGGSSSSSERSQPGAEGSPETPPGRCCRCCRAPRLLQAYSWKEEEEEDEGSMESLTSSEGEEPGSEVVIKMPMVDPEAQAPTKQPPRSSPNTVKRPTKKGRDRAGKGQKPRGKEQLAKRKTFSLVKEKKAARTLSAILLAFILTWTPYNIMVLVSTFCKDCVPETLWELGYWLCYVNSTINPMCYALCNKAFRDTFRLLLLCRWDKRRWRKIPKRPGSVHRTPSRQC
Sequence of 5-hydroxytryptamine receptor 2A (Homo sapiens) (P28223 whole entry, looked up): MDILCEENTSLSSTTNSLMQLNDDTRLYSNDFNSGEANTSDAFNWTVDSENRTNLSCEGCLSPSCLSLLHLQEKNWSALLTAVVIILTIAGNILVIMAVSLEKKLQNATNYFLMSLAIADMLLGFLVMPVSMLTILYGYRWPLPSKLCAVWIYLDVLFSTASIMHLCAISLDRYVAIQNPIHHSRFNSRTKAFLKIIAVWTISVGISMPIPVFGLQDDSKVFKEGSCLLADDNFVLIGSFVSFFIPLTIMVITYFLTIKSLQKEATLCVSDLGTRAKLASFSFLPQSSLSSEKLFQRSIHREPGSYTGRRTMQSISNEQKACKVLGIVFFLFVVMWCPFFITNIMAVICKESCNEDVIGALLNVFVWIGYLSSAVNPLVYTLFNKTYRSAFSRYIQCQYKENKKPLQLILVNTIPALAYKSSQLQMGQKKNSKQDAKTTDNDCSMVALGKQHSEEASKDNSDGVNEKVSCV
Sequence of Beta-2 adrenergic receptor (Homo sapiens) (P07550 whole entry, looked up): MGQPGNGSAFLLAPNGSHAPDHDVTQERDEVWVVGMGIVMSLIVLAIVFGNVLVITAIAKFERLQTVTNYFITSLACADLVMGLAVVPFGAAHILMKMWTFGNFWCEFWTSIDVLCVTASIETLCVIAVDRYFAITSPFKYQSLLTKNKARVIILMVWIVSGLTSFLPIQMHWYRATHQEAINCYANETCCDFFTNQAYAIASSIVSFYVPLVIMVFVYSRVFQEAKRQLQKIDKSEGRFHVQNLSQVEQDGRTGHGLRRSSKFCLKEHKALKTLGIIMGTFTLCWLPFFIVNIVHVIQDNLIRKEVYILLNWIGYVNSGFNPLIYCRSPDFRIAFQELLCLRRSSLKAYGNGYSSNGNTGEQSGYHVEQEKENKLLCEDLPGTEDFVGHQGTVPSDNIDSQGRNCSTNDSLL
Sequence of KiSS-1 receptor (Homo sapiens) (Q969F8 whole entry, looked up): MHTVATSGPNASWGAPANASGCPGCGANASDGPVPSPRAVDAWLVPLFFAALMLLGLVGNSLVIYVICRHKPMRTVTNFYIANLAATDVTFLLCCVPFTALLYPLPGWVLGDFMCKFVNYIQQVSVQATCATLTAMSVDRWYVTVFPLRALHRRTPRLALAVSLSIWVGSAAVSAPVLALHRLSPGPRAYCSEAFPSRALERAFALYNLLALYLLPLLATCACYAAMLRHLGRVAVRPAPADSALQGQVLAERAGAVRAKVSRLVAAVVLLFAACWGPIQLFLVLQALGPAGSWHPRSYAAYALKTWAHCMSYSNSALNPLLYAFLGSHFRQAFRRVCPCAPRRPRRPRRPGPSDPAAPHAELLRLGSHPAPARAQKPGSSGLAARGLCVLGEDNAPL
Sequence of D(2) dopamine receptor (Homo sapiens) (P14416 whole entry, looked up): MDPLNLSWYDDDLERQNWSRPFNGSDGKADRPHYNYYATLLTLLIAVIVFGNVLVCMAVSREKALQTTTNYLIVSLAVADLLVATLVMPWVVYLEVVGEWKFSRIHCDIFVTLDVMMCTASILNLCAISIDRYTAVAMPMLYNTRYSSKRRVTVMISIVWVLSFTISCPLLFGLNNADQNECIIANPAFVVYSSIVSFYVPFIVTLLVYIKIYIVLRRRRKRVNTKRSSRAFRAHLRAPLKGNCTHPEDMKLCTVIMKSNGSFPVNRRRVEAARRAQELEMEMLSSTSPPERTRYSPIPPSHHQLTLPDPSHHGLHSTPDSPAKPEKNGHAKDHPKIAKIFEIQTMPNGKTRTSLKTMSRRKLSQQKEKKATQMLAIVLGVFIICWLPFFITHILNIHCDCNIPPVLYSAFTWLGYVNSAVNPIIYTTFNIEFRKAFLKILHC

C1CCN(CN2CCCCC2)CC1
not listed: [19] | [20]
inactive: all other assays above

CC(C)C(=O)OC/C=C/c1ccccc1
not listed: [19] | [20]
inactive: all other assays above

O=Cc1c2ccccc2c(Cl)c2ccccc12
active: [2] 7.51 µM
not listed: [10] | [14] | [16]
inactive: all other assays above

Oc1c(I)cc(I)c2cccnc12
not listed: [11] | [12] | [13] | [17] | [19]
inactive: all other assays above

O=S1(=O)CC(Cl)(Cl)C(Cl)(Cl)C1
active: [1] 6.11 µM | [2] 2.43 µM | [8] 5.76 µM | [9] 18.2 µM
inactive: [3] | [4] | [5] | [6] | [7] | [11] | [12] | [13] | [19]

CN(C)CCN1C(=O)c2ccccc2N(C)c2ccccc21
not listed: [11] | [13]
inactive: all other assays above

O=c1c(-c2ccccc2)c1-c1ccccc1
active: [1] 1.19 µM | [2] 2.66 µM
not listed: [10] | [14] | [15] | [17]
inactive: all other assays above

Cc1ccc(Cl)c(OCC(O)CNC(C)(C)C)c1 (stereo unspecified)
not listed: [11] | [16] | [17] | [19]
inactive: all other assays above

CN1[C@@H]2CC[C@H]1CC(OC(=O)c1c[nH]c3ccccc13)C2 (stereo partly specified)
not listed: [11] | [12] | [13] | [16] | [17] | [19]
inactive: all other assays above

O=C1OC(=O)C2C3C=CC(C3)C12 (stereo unspecified)
not listed: [11] | [12] | [20]
inactive: all other assays above

C=CC(=O)OCC(CO)(COCC(COC(=O)C=C)(COC(=O)C=C)COC(=O)C=C)COC(=O)C=C
active: [1] 4.28 µM | [2] 2.4 µM | [8] 3.2 µM | [9] 35.9 µM | [17] 30.3 µM | [18] 27 µM
not listed: [10] | [14] | [15] | [16]
inactive: all other assays above

O=C(O)Cn1c(C(=O)Nc2nc(-c3ccccc3Cl)cs2)cc2ccccc21
active: [2] 15 µM | [3] 3.38 µM
not listed: [10] | [14] | [15] | [17] | [20]
inactive: all other assays above

CC(C(=O)O)c1ccc2c(c1)Cc1cccnc1O2 (stereo unspecified)
not listed: [10] | [14] | [15] | [17] | [18]
inactive: all other assays above

CC(C)(C(=O)c1cccnc1)c1cccnc1
not listed: [11] | [12] | [13] | [17] | [19]
inactive: all other assays above

COC(=O)C(C)(C)C
not listed: [10] | [17]
inactive: all other assays above
